Screens (PubChem BioAssay)
D2 ag-1: agonists of human D2 dopamine receptor | P14416 | HEK293 T-REx D2 cells, calcium flux agonist mode | activation, % at 2 µM | 0.53% of 340,000 active | AID 485358;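 active = activation over 3 SD above normal in the single-dose calcium agonist read, cut at about 30% in these data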
Target sequence (P14416 whole entry, looked up): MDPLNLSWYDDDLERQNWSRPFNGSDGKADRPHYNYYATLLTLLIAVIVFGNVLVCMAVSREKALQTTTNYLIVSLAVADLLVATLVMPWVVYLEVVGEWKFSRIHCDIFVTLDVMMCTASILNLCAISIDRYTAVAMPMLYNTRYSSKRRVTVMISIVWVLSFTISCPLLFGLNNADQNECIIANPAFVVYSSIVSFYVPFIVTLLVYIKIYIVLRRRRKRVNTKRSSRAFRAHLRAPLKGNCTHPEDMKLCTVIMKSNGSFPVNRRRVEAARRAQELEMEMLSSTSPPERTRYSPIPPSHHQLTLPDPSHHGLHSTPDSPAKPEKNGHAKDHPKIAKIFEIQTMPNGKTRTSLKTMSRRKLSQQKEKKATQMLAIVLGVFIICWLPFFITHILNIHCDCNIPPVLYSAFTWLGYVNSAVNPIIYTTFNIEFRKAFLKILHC
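In this primary screen, compounds producing a positive calcium signal within 180 s of addition to tetracycline-induced, force-coupled HEK293 Trex D2 cells are flagged; cells are dye-loaded with a no-wash calcium kit beforehand.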
D2 ag-2: human D2 receptor agonism in beta-arrestin assay; P14416; DiscoveRx PathHunter D2 beta-arrestin, luminescence, 90 min; 100% = 57 uM dopamine signal; activation, % (concentration not given with the values); 0.084% of 360,000 active; AID 624465; in the data active = activation above about 40%; inconclusive = between about 15% and that limit
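Agonist mode: compounds alone added to overnight-plated D2 PathHunter cells for 90 min at 37 C, with 57 uM final dopamine (EC100) defining full response. Beta-arrestin recruitment detected by chemiluminescent reagent, read after 1 h at ambient temperature.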
D2 PAM-1: potentiates the human D2 dopamine receptor allosterically; DiscoveRx D2 beta-arrestin cells, luminescence, 90 min; 100% = 57 uM dopamine signal; P14416; potentiation, % (concentration not given with the values); 0.23% of 360,000 active; in the data active = potentiation above about 50%; inconclusive = mostly about 30% to 49%
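PathHunter beta-arrestin assay in DiscoveRx D2 cells. Compounds were added with an EC20 of dopamine (50 nM final) for 90 min at 37 deg C. Luminescence was read 1 h after detection reagent, with 57 uM dopamine as the EC100 control.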
D2 antag: antagonizes the human D2 dopamine receptor. P14416. inhibition, % at 10 µM. HEK293 TREx D2 cells, calcium flux, dopamine EC80. 2% of 340,000 active. AID 485344; in the data active = inhibition above about 30%; inactive = below that, where a call was filed
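Calcium flux kinetic readout in an inducible HEK293 TREx D2 line plated overnight at 30 C. After 180 s compound exposure, an EC80 dopamine challenge follows with another 180 s kinetic read to detect antagonism.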
D2 PAM-2: positively modulates the human D2 dopamine receptor allosterically | AID 485347 | 0.34% of 340,000 active | potentiation, % at 10 µM | HEK293 T-REx D2, calcium flux, EC20 dopamine potentiation | P14416;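 active = potentiation over 3 SD above the plate norm, cut at about 30% in these data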
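Potentiation of an EC20 dopamine calcium response measured kinetically over 180 s, after a preceding 180 s compound-only read flagging agonists. Cells: inducible Hek293 Trex D2 line, 4000/well, cultured overnight at 30 C before dye loading.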
Large screens that a line does not name were inactive. Most compounds without a hit are left out; they make up all but 2.4% or so of the library.

CCc1cccc(-n2c(C)nc3c(cnn3-c3ccc(C)c(C)c3)c2=O)c1	none (no result: D2 ag-2, D2 PAM-1, D2 antag)
O=C(CCN1CCN(c2ccccc2)CC1)Nc1ccc(Cl)cc1	none
O=C(O)CC/C(=N\Nc1ccc(S(=O)(=O)N2CCOCC2)cc1[N+](=O)[O-])c1cccs1	D2 antag 30.0
Cc1nnc(N/N=C/c2c(Cl)cccc2Cl)n1N	none
C=CCN(CC=C)C(=S)Nc1cc(Cl)ccc1OC	D2 ag-2 42
COCCCNC(=O)C1CCCN(c2nn3cc(-c4ccc(C)cc4)nc3s2)C1 (configuration not stated)	none (no result: D2 ag-2, D2 PAM-1, D2 antag)
COc1ccc([N+](=O)[O-])cc1NC(=O)c1csc(C)c1	none
CCOc1ncccc1C(=O)OCC(=O)NC1CCCCCC1	D2 antag 30.8
COc1ccc(CCNC2CCc3ccccc3C2)cc1 (configuration not stated)	D2 antag 81
Cc1ccc(CCNC(=O)CCCn2c(=O)c3cccn3c3ccc(F)cc32)cc1	none (no result: D2 ag-2, D2 PAM-1, D2 antag)
CC[C@H](C)[C@H](NC(N)=O)C(=O)NCCc1ccc(OC)cc1	none
NC(=O)COC(=O)c1c2c(nc3ccccc13)CCCCC2	none (no result: D2 ag-1, D2 antag, D2 PAM-2)
O=C(CSc1nc2ccc(Cl)cc2[nH]1)NCCc1ccccc1	D2 antag 39
O=[N+]([O-])c1ccc(N2CCCC2)cc1NC(c1ccccc1)c1ccccc1	D2 antag 30.0
CCN(CC)C(=O)CN1C(=O)COc2ccc(S(=O)(=O)N3CCOCC3)cc21	none (no result: D2 ag-2, D2 PAM-1, D2 antag)
Cc1csc2nc(COC(=O)c3ccc(NC(=O)c4ccccc4Br)cc3)cc(=O)n12	none (no result: D2 ag-2, D2 PAM-1, D2 antag)
CCN1CCOC(=O)C1CC(=O)Nc1cc(C)cc(C)c1 (configuration not stated)	none (no result: D2 ag-2, D2 PAM-1, D2 antag)
CCOC(=O)c1ccc2c(c1)N(CC(=O)N1CCCC1)C(=O)C(C)(C)O2	D2 PAM-2 45.4
COc1cccc(C#Cc2c(C=O)n(C)c3ccccc23)c1	none
CSCCC(NS(=O)(=O)c1ccc2c(c1)oc(=O)n2C)C(=O)N1CCN(c2cccc(Cl)c2)CC1 (configuration not stated)	none (no result: D2 ag-2, D2 PAM-1, D2 antag)
C=CCN1C2CCCC1CC(NC(=S)Nc1ccc(Cl)cc1)C2 (configuration not stated)	none (no result: D2 ag-1, D2 antag, D2 PAM-2)
COc1ccc(N2CCN(C(=O)c3ccccc3)CC2)c([N+](=O)[O-])c1	none
CCC(C)Sc1nc2c(c(=O)n1C)SC(C)C2 (configuration not stated)	D2 PAM-2 52.3
COc1cc(Cl)c(C)cc1NC(=O)COC(=O)C1=COCCO1	D2 antag 32
CCCCCCn1c(=O)[nH]c2nc3cc(N)ccc3nc2c1=O	D2 ag-1 84.9, D2 PAM-1 59.9, D2 antag 32.0
C=CCNC(=O)CN1C2CCCC1CC(NC(=O)c1ccccc1C)C2 (configuration not stated)	D2 PAM-2 41
C/C(Cn1nnc([N+](=O)[O-])n1)=N\NC(=O)c1ccccc1	D2 PAM-1 59
COCCCNCCCCOc1ccccc1-c1ccccc1	D2 antag 89.4
O=C(c1ccco1)N1CCCN(C(=O)c2ccco2)CC1	none
Cc1cccc(NC(=O)CSc2ncc(-c3ccc(Br)cc3)[nH]2)c1	none (no result: D2 ag-2, D2 PAM-1, D2 antag)
Cc1ccc(-c2c[n+](CC(=O)Nc3ccccc3C)c3n2CCC3)cc1	none
CSc1nc(Nc2ccc(C)cc2C)cc(-c2ccccc2)n1	none (no result: D2 ag-2, D2 PAM-1, D2 antag)
CCc1ccc(-c2nc(CS(=O)CC(=O)NCc3ccco3)c(C)o2)cc1 (configuration not stated)	D2 PAM-2 73.2
CCOC(=O)CC1=C(C#N)C(c2cccnc2)C(C(=O)OCC)=C(N)O1 (configuration not stated)	D2 antag 37.7
CNC(=S)NC1CC2CCC(C1)N2Cc1ccccc1 (configuration not stated)	D2 antag 64
CSc1ccc(S(=O)(=O)NCC(=O)OCC(=O)NCCc2ccccc2)cc1[N+](=O)[O-]	D2 antag 33.2
COc1ccc(CN2CCN(Cc3cccc(Oc4ccccc4)c3)CC2)c(OC)c1OC	D2 antag 34
O=C(Nc1ccccc1Cl)[C@H](CSCc1ccccc1)N1Cc2ccccc2C1=O	none (no result: D2 ag-2, D2 PAM-1, D2 antag)
COc1ccc(OC)c(S(=O)(=O)NCc2ccc3c(c2)CCN3C(=O)c2cccc(C)c2)c1	none (no result: D2 ag-2, D2 PAM-1, D2 antag)
O=C(NCCCNCCCNC(=O)c1ccccn1)c1ccccn1	D2 antag 74
Cc1ccc(C(=O)NC(=S)Nc2ccc3[nH]c(=O)[nH]c3c2)cc1	D2 antag 46
